Measured values taken from PubChem BioAssay AID1159580 (chemical genetic matrix, 2015).
Where “and” joins values, the source holds several entries; their conditions need not be identical. Equal values may be shown once. In all, about 5,500 compounds went through this assay and about 2,000 (36%) were called active. Roughly 18% stayed inconclusive and do not appear here. Rule as the data show it: active = normalized growth mostly below about 0.91 (no sharp cut-off); inconclusive = no clear call, values can overlap the other calls; inactive = mostly above about 0.92. Some of the results follow.

Experiment: chemical genetic growth profiling, strain panel (AID 1159580);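 also: tested at 20 µM; growth read once vehicle control cultures reached saturation at 30 °C; 1 = growth at the plate median or of vehicle wells; lower values mean less growth of the strain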
Details: S. cerevisiae deletion strains, growth OD

Measured: normalized growth

COC(C)(C)CCC[C@H](C)C/C=C/C(C)=C/C(=O)OC(C)C
inactive: locus YAL013W, strain DEP1, hits give low values 0.998 | locus YAL021C, strain ccr4, hits give low values 1.03 | locus YAL026C, strain drs2, hits give low values 1.01 | locus YAL030W, strain snc1, hits give low values 1.03 | locus YBL061C, strain skt5, hits give low values 1.02 | locus YBR009C, strain hhf1, hits give low values 1.01 | locus YBR021W, strain FUR4, hits give low values 0.985 | locus YBR023C, strain chs3, hits give low values 1.02 | locus YBR171W, strain sec66, hits give low values 1.02 | locus YBR229C, strain ROT2, hits give low values 1 | locus YBR231C, strain swc5, hits give low values 1 | locus YBR279W, strain paf1, hits give low values 1 | locus YCL011C, strain gbp2, hits give low values 1.02 | locus YCL016C, strain dcc1, hits give low values 1.01 | locus YCL029C, strain bik1, hits give low values 1.05 | locus YCL061C, strain MRC1, hits give low values 1.02 | locus YCL069W, strain vba3, hits give low values 1.03 | locus YCR088W, strain abp1, hits give low values 1.02 | locus YDL005C, strain med2, hits give low values 1 | locus YDL035C, strain GPR1, hits give low values 1 | locus YDL040C, strain nat1, hits give low values 1 | locus YDL074C, strain BRE1, hits give low values 0.998 | locus YDL101C, strain DUN1, hits give low values 1.01 | locus YDL134C, strain PPH21, hits give low values 1.01 | locus YDL185W, strain tfp1, hits give low values 1.01 | locus YDL192W, strain arf1, hits give low values 1.03 | locus YDR001C, strain nth1, hits give low values 1.02 | locus YDR069C, strain doa4, hits give low values 1.01 | locus YDR101C, strain arx1, hits give low values 1.02 | locus YDR137W, strain rgp1, hits give low values 1.09 | locus YDR150W, strain NUM1, hits give low values 0.994 | locus YDR159W, strain sac3, hits give low values 1.03 | locus YDR162C, strain NBP2, hits give low values 1 | locus YDR195W, strain ref2 0.99 | locus YDR297W, strain sur2, hits give low values 1.02 | locus YDR318W, strain mcm21, hits give low values 1.03 | locus YDR334W, strain swr1, hits give low values 1.02 | locus YDR335W, strain msn5, hits give low values 1.03 | locus YDR388W, hits give low values 1.02 | locus YDR392W, strain spt3, hits give low values 1.05 | locus YDR502C, strain sam2, hits give low values 1.03 | locus YEL003W, strain gim4, hits give low values 1.01 | locus YEL037C, strain rad23, hits give low values 1.01 | locus YEL061C, strain CIN8 (second series), hits give low values 1.02 | locus YEL061C, strain CIN8, hits give low values 0.999 | locus YER015W, strain faa2, hits give low values 1.01 | locus YER016W, strain bim1, hits give low values 1.02 | locus YER110C, hits give low values 1.03 | locus YER111C, strain swi4, hits give low values 1.01 | locus YER155C, strain BEM2 (second series), hits give low values 1.01 | locus YER155C, strain BEM2, hits give low values 0.99 | locus YER167W, strain BCK2, hits give low values 1.01 | locus YFR010W, strain ubp6, hits give low values 1 | locus YGL078C, strain dbp3, hits give low values 1.02 | locus YGL086W, strain mad1, hits give low values 1 | locus YGL167C, strain pmr1, hits give low values 1.02 | locus YGL173C, strain kem1, hits give low values 1.02 | locus YGL227W, strain vid30, hits give low values 1.05 | locus YGL240W, strain doc1, hits give low values 1.03 | locus YGL248W, strain PDE1, hits give low values 1.01 | locus YGL253W, strain hxk2, hits give low values 1 | locus YGR078C, strain PAC10, hits give low values 1.01 | locus YGR135W, strain pre9, hits give low values 1.04 | locus YGR229C, strain SMI1, hits give low values 1.03 | locus YGR252W, strain gcn5, hits give low values 1.06 | locus YHR013C, strain ard1, hits give low values 1.03 | locus YHR027C, strain rpn1, hits give low values 1 | locus YHR030C, strain SLT2, hits give low values 1 and 0.961 | locus YHR079C, strain IRE1 (second series), hits give low values 1.01 | locus YHR079C, strain IRE1, hits give low values 0.942 | locus YHR094C, strain hxt1, hits give low values 1.01 | locus YHR129C, strain ARP1, hits give low values 0.998 | locus YHR142W, strain chs7, hits give low values 0.979 | locus YHR200W, strain rpn10, hits give low values 1.02 | locus YIL066C, strain RNR3, hits give low values 1.01 | locus YIL073C, strain SPO22, hits give low values 1.08 | locus YIL125W, strain kgd1, hits give low values 1.01 | locus YIR030C, strain dcg1, hits give low values 1.03 | locus YJL092W, strain hpr5, hits give low values 1.03 | locus YJL095W, strain BCK1 (second series), hits give low values 1.02 | locus YJL095W, strain BCK1, hits give low values 1.03 and 0.955 | locus YJL115W, strain asf1, hits give low values 1.02 | locus YJL129C, strain trk1, hits give low values 0.942 | locus YJL134W, strain LCB3, hits give low values 1 | locus YJL154C, strain vps35, hits give low values 1.01 | locus YJL164C, strain tpk1, hits give low values 1 | locus YJL166W, strain qcr8, hits give low values 1.02 | locus YJL168C, strain set2, hits give low values 1.02 | locus YJL187C, strain SWE1 (second series), hits give low values 1.02 | locus YJR043C, strain POL32, hits give low values 1.01 | locus YJR066W, strain TOR1, hits give low values 0.892
